SENP7 block = SENP7 protease inhibition; recombinant SENP7, Z-RLRGG-aminoluciferin luminescence, 40 min; inhibition, % at 5 µM; 1.5% of 330,000 active; AID 434973; Q9BQF6;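 active = inhibition above about 50% at the single test dose, limit read from the data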
LGR2 antag = inhibitors of bursicon-induced Drosophila LGR2 receptor cAMP signaling; AID 720647; HEK293 LGR2, CRE-luciferase, bursicon-stimulated, 4 h; 0.35% of 380,000 active; inhibition, % at 9.99 µM;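 active = drop in luminescence signal, shown as inhibition above about 50% in the replicate tests, limit read from the data, passing the limit was not always enough; inconclusive = probably only some replicates passing the limit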;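 also: agonist challenge used bursicon conditioned medium at about half maximal strength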
SENP8 block-1 = blocks human SENP8 cleavage of Nedd8 substrate | Q96LD8 | recombinant SENP8, Nedd8 substrate fluorescence | inhibition, % at 20 µM | 0.64% of 360,000 active; in the data active = inhibition mostly above about 40%, no sharp cut-off; inactive = mostly below about 27%
Target sequence (Q96LD8 whole entry, looked up): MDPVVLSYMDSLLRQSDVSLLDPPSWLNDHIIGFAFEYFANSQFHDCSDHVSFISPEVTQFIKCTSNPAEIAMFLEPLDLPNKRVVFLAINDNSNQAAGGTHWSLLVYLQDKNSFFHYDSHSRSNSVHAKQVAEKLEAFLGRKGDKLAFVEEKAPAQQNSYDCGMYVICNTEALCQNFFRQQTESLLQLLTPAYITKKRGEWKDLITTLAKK
SENP6 inh = inhibitors of human SENP6 protease; Recombinant SENP6 catalytic domain, aminoluciferin luminescence; inhibition, % at 10 µM; 1.8% of 330,000 active; AID 2599;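 active = inhibition above about 50% at the single tested dose, limit read from the data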
Target sequence (Q9GZR1 628-1112 limits assumed): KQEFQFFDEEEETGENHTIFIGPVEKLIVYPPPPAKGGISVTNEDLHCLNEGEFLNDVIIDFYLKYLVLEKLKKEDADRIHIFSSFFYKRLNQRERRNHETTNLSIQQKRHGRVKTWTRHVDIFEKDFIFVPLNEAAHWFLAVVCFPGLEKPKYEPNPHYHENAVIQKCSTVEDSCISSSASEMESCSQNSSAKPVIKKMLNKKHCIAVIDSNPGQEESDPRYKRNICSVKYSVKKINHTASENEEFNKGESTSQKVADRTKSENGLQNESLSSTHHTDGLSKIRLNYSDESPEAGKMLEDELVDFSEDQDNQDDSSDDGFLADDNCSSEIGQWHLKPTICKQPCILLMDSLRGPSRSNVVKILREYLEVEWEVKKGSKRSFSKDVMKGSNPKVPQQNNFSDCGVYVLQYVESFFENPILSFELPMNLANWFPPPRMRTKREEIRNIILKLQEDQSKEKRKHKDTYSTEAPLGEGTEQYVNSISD
SENP8 block-2 = SENP8 protease inhibition. purified SENP8, Z-RLRGG-aminoluciferin cleavage, luminescence. AID 2540. 1.2% of 330,000 active. inhibition, % at 10 µM. Q96LD8; in the data active = inhibition above about 50%
HSP90 inh = blocks HSP90-mediated luciferase refolding in reticulocyte lysate. 0.91% of 290,000 active. AID 1789. Rabbit reticulocyte lysate, luciferase refolding luminescence, 3 h. inhibition, % at 5.6 µM;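 active = inhibition above the screen-wide mean plus 3 SD, computed separately per campaign, cut at about 16% in these data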;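 also: inhibitors lower the luminescence because luciferase stays unfolded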
HSP90 confirm = HSP90 inhibition, confirmation assay; 64% of 2,300 active; inhibition, % at 5.9 µM; shares compounds with HSP90 inh; rabbit reticulocyte lysate, luciferase refolding luminescence, 3 h; in the data active = inhibition above about 18%
FLuc counter = firefly luciferase inhibition, HSP90 counter-screen | 48% of 2,300 active | inhibition, % at 5.9 µM | shares compounds with HSP90 inh | purified native firefly luciferase, luminescence;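 active = inhibition above the mean inhibition of all tested sample wells plus 3 SD, cut at about 10% in these data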
Large screens that a line does not name were inactive (follow-up assays come after a bar, where shown). In the library only some 2.3% were active in any assay of this set; here they are far more common.

C[C@@H]1CN([C@@H](C)CO)S(=O)(=O)c2ccc(C#CC3CC3)cc2O[C@@H]1CN(C)C(=O)c1cnccn1	none (no result: SENP7 block, SENP8 block-1, SENP6 inh, SENP8 block-2, HSP90 inh)
CCc1ccc(OCc2ccc(C(=O)OC)o2)cc1	HSP90 inh 56.1 | HSP90 confirm 74.9 | FLuc counter inactive
CCc1ccccc1N(CC(=O)N1CCCC1)S(C)(=O)=O	HSP90 inh 22 | HSP90 confirm inactive | FLuc counter inactive
C[C@@H]1CN([C@@H](C)CO)C(=O)c2cc(NC(=O)c3ccccc3)ccc2O[C@@H](C)CCCCO[C@@H]1CN(C)C(=O)c1ccccc1	none (no result: SENP7 block, SENP8 block-1, SENP6 inh, SENP8 block-2, HSP90 inh)
CC(=O)/C=C(\C)Nc1ccccc1O	HSP90 inh 17.7 | HSP90 confirm 25.9 | FLuc counter inactive
CCc1nnc(NC(=O)c2n[nH]c(=O)c3ccccc23)s1	HSP90 inh 26.4 | HSP90 confirm inactive | FLuc counter inactive
CCOC(=O)c1c(NC(=O)C(NCCN(C)C)c2ccccc2)sc2c1CCCC2 (stereo not drawn)	HSP90 inh 23 | HSP90 confirm inactive | FLuc counter inactive
CCOc1cc(C(=S)N2CCOCC2)ccc1OS(=O)(=O)c1ccc(C)cc1	none
COc1ccc(NC(=O)N(C)C[C@@H]2OCCCC[C@@H](C)Oc3ccc(NS(=O)(=O)c4cccs4)cc3C(=O)N([C@@H](C)CO)C[C@H]2C)cc1	none (no result: SENP7 block, SENP8 block-1, SENP6 inh, SENP8 block-2, HSP90 inh)
COc1cc2c3c(c1)c(C1=NC(=S)NC1=O)c(O)n3C(C)(C)C=C2C	none (no result: LGR2 antag)
CCOc1ccc(-c2nc(CSCC(=O)N3CCN(C(=O)c4ccco4)CC3)c(C)o2)cc1	HSP90 inh 37 | HSP90 confirm 46 | FLuc counter inactive
CCOc1cc(C2C3=C(CCCC3=O)OC3=C2C(=O)CCC3)cc([N+](=O)[O-])c1O	HSP90 inh 31 | HSP90 confirm inactive | FLuc counter inactive
N#Cc1ccccc1Sc1ccccc1N	none (no result: LGR2 antag)
COc1ccc(NC(=O)Nc2ccc3c(c2)[C@H]2C[C@H](CC(=O)NCCc4ccccc4)O[C@@H](CO)[C@H]2O3)cc1	none (no result: SENP7 block, SENP8 block-1, SENP6 inh, SENP8 block-2, HSP90 inh)
CCC(=O)N1C[C@@H](C)[C@@H](OC)CN(C)C(=O)c2cc(NC(=O)c3cnccn3)ccc2OC[C@H]1C	none (no result: SENP7 block, SENP8 block-1, SENP6 inh, SENP8 block-2, HSP90 inh)
COc1ccc(NC(=S)Nc2ccccn2)cc1	HSP90 inh 26 | HSP90 confirm inactive | FLuc counter inactive
C[C@@H]1CN([C@@H](C)CO)C(=O)c2cc(NC(=O)c3ccccc3)ccc2O[C@@H](C)CCCCO[C@@H]1CN(C)C(=O)CCC(F)(F)F	none (no result: SENP7 block, SENP8 block-1, SENP6 inh, SENP8 block-2, HSP90 inh)
COc1ccc(N(C(=O)Cc2cccs2)C(C(=O)NC2CCCC2)c2ccncc2)cc1OC (stereo not drawn)	none
CCOc1ccc(OCc2ccc(C(=O)NCc3ccncc3)o2)cc1	HSP90 inh 17.8 (no result: LGR2 antag) | HSP90 confirm 19.4 | FLuc counter inactive
Cc1nc(NC(=O)/C=C/c2ccccc2)sc1C(=O)Nc1ccccc1Cl	HSP90 inh 27 (no result: LGR2 antag) | HSP90 confirm 54 | FLuc counter inactive
COc1ccc(S(=O)(=O)Nc2ccc3c(c2)C(=O)N([C@@H](C)CO)C[C@H](C)[C@H](CN(C)S(=O)(=O)c2ccccc2)O3)cc1	none (no result: SENP7 block, SENP8 block-1, SENP6 inh, SENP8 block-2, HSP90 inh)
C[C@H](NC(=O)C[C@H]1CC[C@@H]2[C@H](COC[C@H](O)CN2C(=O)Nc2ccccc2)O1)c1ccccc1	none (no result: SENP7 block, SENP8 block-1, SENP6 inh, SENP8 block-2, HSP90 inh)
COCC(=O)N1[C@@H](CO)[C@@H](c2ccc(-c3cccc(OC)c3)cc2)C12CN(C(C)=O)C2	none (no result: SENP7 block, SENP8 block-1, SENP6 inh, SENP8 block-2, HSP90 inh)
CO[C@H]1CN(C)C(=O)c2cc(NC(=O)CC(F)(F)F)ccc2OC[C@H](C)N(S(=O)(=O)c2cn(C)cn2)C[C@H]1C	none (no result: SENP7 block, SENP8 block-1, SENP6 inh, SENP8 block-2, HSP90 inh)
C[C@@H]1CN([C@@H](C)CO)C(=O)c2cc(NC(=O)CCN3CCOCC3)ccc2O[C@@H]1CN(C)S(=O)(=O)c1cn(C)cn1	none (no result: SENP7 block, SENP8 block-1, SENP6 inh, SENP8 block-2, HSP90 inh)
COc1ccccc1Nc1nc(-c2sc(N)nc2C)cs1	HSP90 inh 31 | HSP90 confirm inactive | FLuc counter inactive
C[C@]12CC[C@@H]3c4ccc(OC(=O)c5ccccc5)cc4CC[C@H]3[C@@H]1CC[C@@H]2O	none
O=C(O)c1ccc(-c2ccccc2Cl)o1	HSP90 inh 28 (no result: LGR2 antag) | HSP90 confirm 30 | FLuc counter inactive
COc1cc(/C=N/NS(=O)(=O)c2ccc3ccccc3c2)ccc1OCc1ccc(C(=O)O)cc1	LGR2 antag 82, HSP90 inh 51 | HSP90 confirm inactive | FLuc counter inactive
CCn1cnc2cc(NCc3nc4ccccc4n3Cc3ccccc3)ccc21	HSP90 inh 48 (no result: LGR2 antag) | HSP90 confirm 47 | FLuc counter 40
Cc1sc2ncnc(SCC(=O)c3ccc(O)cc3O)c2c1C	HSP90 inh 19 | HSP90 confirm inactive | FLuc counter inactive
N=C(N)c1ccc(N=Nc2c(O)ccc3c2[nH]c2ccccc23)cc1	none (no result: SENP7 block, SENP6 inh, SENP8 block-2, HSP90 inh)
O=C(Nc1cccc(-c2nc3ncccc3o2)c1)c1sc2cc(Cl)ccc2c1Cl	none
O=C(Nc1cccc2ccccc12)c1cccc(F)c1	none
Cc1nnc(NC(=O)c2sc3ccccc3c2Cl)s1	HSP90 inh 18 (no result: LGR2 antag) | HSP90 confirm 35 | FLuc counter 18
C=CCn1c(SCC(=O)NCCOC)nnc1-c1cc2c(s1)CCC(CC)C2 (stereo not drawn)	HSP90 inh 52 (no result: LGR2 antag) | HSP90 confirm inactive | FLuc counter inactive
CCc1ccc(S(=O)(=O)/N=C2\C=C(Nc3ccc(C(=O)O)cc3)C(=O)c3ccccc32)cc1	SENP7 block 63, LGR2 antag 103, SENP8 block-1 44, SENP6 inh 92, SENP8 block-2 94, HSP90 inh 93 | HSP90 confirm 96 | FLuc counter inactive
CO[C@H]1CN(C)C(=O)c2cc(NC(=O)Nc3ccccc3)ccc2OC[C@@H](C)N(C(=O)CC2CC2)C[C@H]1C	none (no result: SENP7 block, SENP8 block-1, SENP6 inh, SENP8 block-2, HSP90 inh)
Cc1cc(/C=C2\SC(=S)N(Cc3ccco3)C2=O)c(C)n1-c1ccccc1	none
N#CC1=C(N)Oc2n[nH]c(-c3ccccc3)c2C1c1ccsc1 (stereo not drawn)	none (no result: LGR2 antag)
O=C(O)c1ccc(COc2ccc3c(c2)CCC3)cc1	SENP7 block 51.0, SENP6 inh 94.8, SENP8 block-2 83.7, HSP90 inh 48.9 | HSP90 confirm 62.9 | FLuc counter 16.8
COc1cc(/C=N/NS(=O)(=O)c2ccc(C)cc2)ccc1OCc1cccc(C(=O)O)c1	LGR2 antag 80, HSP90 inh 46 | HSP90 confirm inactive | FLuc counter inactive
CCCNC(=O)N1C[C@@H]2[C@H](c3ccccc31)[C@@H](CO)N2Cc1ccc2c(c1)OCO2	none (no result: SENP7 block, SENP8 block-1, SENP6 inh, SENP8 block-2, HSP90 inh)
O=C(/C=C/c1c(F)cccc1Cl)c1ccc(O)cc1	HSP90 inh 24 | HSP90 confirm inactive | FLuc counter inactive
COC(=O)c1ccc(COc2ccc3c(c2)CCC3)o1	HSP90 inh 22.7 | HSP90 confirm 40.1 | FLuc counter inactive
O=C(CN(Cc1ccco1)C(=O)CNS(=O)(=O)c1ccc(Cl)cc1)NCc1ccco1	HSP90 inh 55 | HSP90 confirm inactive | FLuc counter inactive
CO[C@@H]1CN(C)C(=O)c2ccc(NC(=O)Nc3c(C)noc3C)cc2OC[C@@H](C)NC[C@@H]1C	none (no result: SENP7 block, SENP8 block-1, SENP6 inh, SENP8 block-2, HSP90 inh)
c1ccc(-c2cc3c(-n4cccc4)ncnc3o2)cc1	HSP90 inh 17 (no result: LGR2 antag) | HSP90 confirm inactive | FLuc counter inactive
Cc1nn(C)cc1C(=O)Nc1ccc2c(c1)OCCO2	HSP90 inh 19 | HSP90 confirm 21 | FLuc counter inactive
COc1cc(NS(=O)(=O)c2ccc(C)cc2)c2ncccc2c1	none (no result: LGR2 antag)

Assay outcomes (PubChem)
